Sampled rows, rich in hits. Any-hit rate of the full collection: about 4%.
MLL AF4-AF9 inh: blocks AF4 peptide binding to human AF9; AlphaScreen, biotin-AF4 peptide binding to FLAG-AF9; inhibition, % at 10 µM; 350,000 compounds, 0.47% hits; AID 651704;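 active = every replicate reaching a set inhibition limit, whatever the replicate mean, cut at about 25% in these data; inconclusive = mean inhibition reaches that limit but some replicates miss it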;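 note: 0% = plate neutral control median and 100% = total signal loss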
FGF22 binding: FGF22 (human) thermal shift binding; Q9HCT0; recombinant FGF22 thermal shift, SYPRO orange fluorescence; percent of sucrose octasulfate shift, DMSO zero; activity (Tm shift, normalised), % at 9.99 µM; 340,000 compounds, 1.5% hits; AID 651658;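 active = mean Tm shift, scaled 0 neutral to 100 positive control, at about 1.3% or above, every replicate too, limit read from the data; inconclusive = no clear call, values can overlap the other calls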
RAD52 anneal inh: RAD52 (human) annealing inhibition; AID 651710; 360,000 compounds, 0.46% hits; P43351; inhibition, % at 18.7 µM; recombinant RAD52 DNA annealing, FRET fluorescence;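 active = every replicate showing at least 50% inhibition; inconclusive = mean inhibition at least 50% but not in every replicate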
Target sequence (P43351 whole entry, looked up): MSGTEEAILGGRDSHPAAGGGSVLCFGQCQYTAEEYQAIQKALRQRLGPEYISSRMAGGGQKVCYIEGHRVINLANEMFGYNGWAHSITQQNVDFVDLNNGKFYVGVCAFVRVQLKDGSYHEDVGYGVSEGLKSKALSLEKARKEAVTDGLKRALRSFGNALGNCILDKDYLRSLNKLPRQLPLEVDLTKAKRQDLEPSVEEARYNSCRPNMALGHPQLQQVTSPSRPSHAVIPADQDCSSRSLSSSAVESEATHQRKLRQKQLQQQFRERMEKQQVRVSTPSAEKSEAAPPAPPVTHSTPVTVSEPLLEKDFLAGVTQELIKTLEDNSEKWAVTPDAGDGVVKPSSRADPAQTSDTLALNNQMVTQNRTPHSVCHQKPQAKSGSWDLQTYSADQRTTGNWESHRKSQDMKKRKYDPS
DENV2 CPE: inhibitors of DENV2 cytopathic effect. CPE inhibition, % at 9.99 µM. 350,000 compounds, 1.7% hits. DENV2-infected cells, cytopathic effect rescue, plate reader. AID 651640; in the data active = CPE inhibition above about 20%, passing the limit was not always enough; inconclusive = no clear call, values can overlap the other calls; tested in BHK-21 cells;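 note: 0% = median of neutral control wells and 100% = median of positive control wells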
ERAP1 HTS inh: ERAP1 (human) enzyme inhibition | recombinant ERAP1, Leu-AMC fluorescence, 60 min | inhibition, % at 10.7 µM | 340,000 compounds, 0.15% hits | AID 652197;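 active = mean replicate inhibition of at least 30%, or all replicates individually reaching that 30% level; inactive = mean below 30% and not every replicate reaching it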;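 note: 0% = neutral control wells and 100% = L-leucinethiol positive control wells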
Active calls of the source: *; ? = inconclusive; / = no result given.

SMILES	MLL AF4-AF9 inh	FGF22 binding	RAD52 anneal inh	DENV2 CPE	ERAP1 HTS inh
CC(C)C[C@H]1CNC(=S)N1C[C@H]1CCCN1C[C@H](CC(C)C)N1C[C@H](Cc2ccc(O)cc2)N(CCc2ccccc2)C1=S	4.7	-0.2	-29.7	39.1*	0.9
Cc1ccccc1CSc1ccc(-c2ccc3c(c2)OCO3)nn1	-16.0	-0.1	3.5	51.6*	1.3
CCn1cc(/C=C(\NC(=O)c2cc(OC)c(OC)c(OC)c2)C(=O)NCCN2CCOCC2)c2ccccc21	1.6	0.0	-31.4	1.8	-0.2
Cc1ccccc1NC(=O)CCC(=O)N/N=C/c1ccc(F)cc1	-0.6	43.0*	-5.5	-0.5	-1.9
Cc1ccc(Nc2nc(N)c3ccccc3n2)cc1Cl	7.7	2.2*	-11.5	7.6	-33.4
COc1ccc2c3c(n(C)c2c1)[C@@H](CO)N(C(=O)CN(C)C)CC31CN(C(=O)NC(C)C)C1	0.0	0.0	/	-3.9	/
O=C(CCCc1ccccn1)c1cccc2ccccc12	1.0	-0.2	-42.1	3.4	4.7
CCOC(=O)c1c(O)c(Cl)c(C)[nH]c1=O	-14.5	43.3*	-3.6	3.2	-2.3
COCCn1c(SCC(=O)N2CCCC2)nnc1-c1ccco1	28.4*	-0.4	-6.9	10.0	-0.9
C[C@H](CO)N1C[C@H](C)[C@H](CN(C)C(=O)Nc2ccc3c(c2)OCO3)Oc2ccc(NS(=O)(=O)c3ccccc3)cc2C1=O	-1.9	-0.3	1.8	-9.4	1.4
O=C1C2C3C=CC(CC3)C2C(=O)N1/N=C/c1ccco1 (stereo not drawn)	-1.6	44.0*	-1.0	5.5	-3.0
C[C@@H]1CCCCO[C@H](CN(C)S(=O)(=O)c2cccs2)[C@H](C)CN([C@@H](C)CO)C(=O)c2cc(NS(=O)(=O)c3ccc(F)cc3)ccc2O1	-5.0	-0.2	10.5	6.6	-1.0
COc1ccccc1S(=O)(=O)N[C@@H]1CC[C@@H](CCNC(=O)C2CCCC2)O[C@@H]1CO	-14.0	-0.8	1.3	20.1*	3.6
O=C(C[C@H]1CC[C@H]2[C@@H](COC[C@@H](O)CN2S(=O)(=O)c2ccccc2)O1)NCC1CCCCC1	6.1	-0.3	33.9	-11.7	0.2
C[C@@H]1CCCCO[C@@H](CN(C)C(=O)c2ccccc2)[C@@H](C)CN([C@H](C)CO)C(=O)c2cc(NC(=O)c3ccccc3)ccc2O1	-0.1	1.1	11.0	3.6	1.7
C[C@@H]1CN([C@@H](C)CO)C(=O)Cc2cc(N(C)C)ccc2O[C@H]1CN(C)C(=O)Nc1ccc(C(F)(F)F)cc1	4.3	0.3	14.7	9.3	-1.0
COc1ccc(-c2c[n+](CC(=O)OC3CC(C)CCC3C(C)C)c3n2CCC3)cc1 (stereo not drawn)	2.0	43.3*	44.1	-3.0	-1.4
CCCNC(=O)N1CC2(CN(Cc3cccc(F)c3)C2)c2c([nH]c3cc(OC)ccc23)[C@H]1CO	25.9*	-0.1	13.2	3.2	9.1
CCCNC(=O)N(C)C[C@H]1Oc2cc(C#CC(C)(C)O)ccc2S(=O)(=O)N([C@H](C)CO)C[C@H]1C	-2.0	0.0	-1.5	-2.1	-0.2
COC1=C(Nc2ccccc2)C(=O)C(OC)=C(Nc2ccccc2)C1=O	8.6	44.2*	3.7	1.1	5.0
CO[C@@H]1CN(C)C(=O)c2ccc(NC(=O)c3ccc(Oc4ccccc4)cc3)cc2OC[C@H](C)NC[C@@H]1C	10.3	-0.2	47.0	?	-1.1
CCCC(=O)Nc1ccc2c(c1)C(=O)N(C)[C@@H]1CC[C@@H](CC(=O)NCCOC)O[C@@H]1CO2	/	0.0	/	3.2	/
O=C(C[C@H]1CC[C@@H](NC(=O)Nc2ccc(C(F)(F)F)cc2)[C@@H](CO)O1)NCc1ccccn1	0.6	-0.2	0.0	1.3	-0.4
N=C(N)c1ccc(N)cc1	12.8	0.2	99.6*	-6.4	3.7
COc1ccc(S(=O)(=O)N2CCC(C(=O)NCc3ccccc3)CC2)cc1OC	1.4	43.3*	-15.3	7.0	-5.2
CC(C)NC(=O)N(C)C[C@@H]1OCCCC[C@@H](C)Oc2ccc(N(C)C)cc2C(=O)N([C@@H](C)CO)C[C@H]1C	-0.7	-1.2	-95.8	5.7	2.8
COC(=O)C[C@@H]1CC[C@H]2[C@H](COc3ccc(NS(C)(=O)=O)cc3C(=O)N2C)O1	/	0.1	/	-1.9	/

Screening data: PubChem, Broad Institute
